RMI-FANCM inh – blocks RMI1/RMI2 complex binding to FANCM MM2 peptide; FP signal (polarization) at 33 µM; Fluorescence polarization, RMI core complex with F-MM2 peptide; hits give low values; 0.58% of 70,000 active; in the data active = FP signal below about 40
Active calls of the source: *. This is one part of a sample in which hits are shown more often than they occur.

SMILES	RMI-FANCM inh
COC(=O)Cn1c(=NC(=O)CSC(C)=O)sc2cc(C(=O)OC)ccc21	62
Cc1ccccc1C(=O)Nc1sc2c(c1-c1nc3ccccc3s1)CCCC2	73
CC(/C=C1\SC(=S)N(CC(=O)N2c3ccccc3Sc3ccccc32)C1=O)=C\c1ccccc1	61
CN(C)c1ccc(-c2nc3ccccc3c(=O)[nH]2)c(Cl)c1	51
CCOc1ccc(-c2csc(/C(C#N)=N\Nc3ccc(Br)cc3)n2)cc1	141
CCNc1[nH]c(=S)nc2sc3c(c12)CCN(C)C3	-15*
CC(=O)Nc1ccc(OCCCNC(=O)c2c(-c3ccccc3)noc2C)cc1	63
COc1cccc(C(=O)Nc2cc(-c3cccs3)nn2-c2nc(C)cc(=O)[nH]2)c1OC	59
COc1ccccc1N=Cc1ccccc1OC(=O)c1ccccc1Br	58
Cn1c(-c2ccccc2)c[nH]c1=S	60
O=C(CSc1nnc(CSc2nc3ccccc3s2)n1-c1ccccc1)NCc1ccccc1	58
CN(C)c1ccc(/C=N\NC(=O)c2n[nH]c3c2CCCC3)cc1	60
Cc1ccc(NC(=O)CCCn2nc(-c3ccco3)ccc2=O)cc1Cl	63
O=C(Nc1nc(-c2cc(Cl)sc2Cl)cs1)c1ccc([N+](=O)[O-])s1	28*
Cc1sc2sc(-c3ccccc3)c(N)[n+]2c1C	72
CCC(C(=O)Nc1cc(-c2ccco2)nn1-c1nc(C)c(C)c(=O)[nH]1)c1ccccc1 (stereo unspecified)	31*
COc1cc(OC)cc(N2C(=O)C3N=NN(Cc4nc(-c5ccccc5Cl)no4)C3C2=O)c1 (stereo unspecified)	65
O=C1C([N+](=O)[O-])=C(O)c2cccc3cccc1c23	-1*
Cc1ccc(-c2csc(NC(=O)c3ccc([N+](=O)[O-])s3)n2)cc1	55
Cc1cc(=O)oc2cc(O)c(O)cc12	10*
CCCN1CCCc2cc(CCNS(=O)(=O)c3ccccc3Br)ccc21	230
COCCN1CCCc2ccc(NS(=O)(=O)c3ccc(OC)cc3)cc21	58
CO/N=C(/C(=O)NC1C(=O)N2C(C(=O)O)=C(COC(C)=O)CSC12)c1csc(N)n1 (stereo unspecified)	59
N#CC1=C(N)OC(c2ccco2)=C(C#N)C1c1ccco1 (stereo unspecified)	56
CC(O)=c1c(=O)nc2ccc(Cl)c3c2=c1c1ccccc1c3=O	-21*
SMILES	RMI-FANCM inh
COc1ccc(CC(=O)NCC(c2ccsc2)N2CCCC2)cc1 (stereo unspecified)	64
CC(C)(C)NC[C@H](O)COc1cccc2c1CCCC2=O	55
Cc1ccc(S(=O)(=O)NCCCc2ccc(N(C)C)cc2)s1	70
COc1ccc(C)cc1NC(=O)N1CCN(c2ccc(-c3ccc4c(c3)OCO4)nn2)CC1	70
CCOC(=O)CCC(=O)NCc1ccc2[nH]c3c(c2c1)CCCC3	55
CC(C)Cn1c(NC(=O)Nc2ccc(F)cc2)c2ccccc2nc1=O	54
CCOC(=O)N1CCN(C(=O)CSc2nc(=O)n3ccc(C)cc3n2)CC1	29*
O=C(Cn1nc(-c2cccs2)c2sc(N3CCCCC3)nc2c1=O)c1ccc2c(c1)CCCC2	87
COc1ccc(NC(=O)c2ccc(S(=O)(=O)N(C)Cc3ccco3)cc2)c([N+](=O)[O-])c1	55
CC(=O)N1CCc2c(sc(NC(=O)CCSc3ccc(C)cc3)c2C(N)=O)C1	56
O=[N+]([O-])c1cccnc1Sc1nccc(-c2ccco2)n1	54
O=C(Nc1nc(-c2ccc3c(c2)OCCO3)cs1)c1ccc2ncsc2c1	68
CCCN1CCCc2cc(CCNS(=O)(=O)CCc3ccccc3)ccc21	241
CCc1ccc(-c2cc3c(=O)n(Cc4nc(-c5ccc(OC)cc5)no4)ccn3n2)cc1	74
CCCC(=O)Nc1nnc(-c2cc(C)n(C)n2)o1	73
Cc1nc(-n2nc(-c3ccco3)cc2NC(=O)c2ccc(Br)o2)[nH]c(=O)c1C	39*
CCOCC(=O)Nc1cc(-c2ccco2)nn1-c1nc(C)c(C)c(=O)[nH]1	65
CC(=O)N1CCc2c(sc(NC(=O)CSc3ccc(Cl)cc3)c2C(N)=O)C1	-4*
CC(C)(C)c1csc(NC(=O)c2cccc([N+](=O)[O-])c2)n1	69
CN1CCN(C(CNS(=O)(=O)c2ccccc2)c2ccsc2)CC1 (stereo unspecified)	67
Cc1ccc(NC(=S)NC(C)(C)C)c([N+](=O)[O-])c1	50
O=C(Nc1cnc2ccccc2c1)C1CCN(c2ccc(-c3ccco3)nn2)CC1	26*
Cn1c(SCc2nc(-c3ccc(F)cc3)no2)nc2cc(-c3ccccc3)sc2c1=O	72
Cc1ccc(C(=O)NCC(c2ccsc2)N2CCCC2)cc1C (stereo unspecified)	87
NC(=S)N/N=C1/CCc2ccccc21	61
